# Assay results published in ChEMBL document CHEMBL1157539, “Thousands of chemical starting points for antimalarial lead identification” (Nature, 2010).
# Columns and labels:
# Type in all cases: functional
# Plasmodium falciparum [1] = experiment: GSK_TCMDC: Inhibition of Plasmodium falciparum 3D7 in whole red blood cells, using parasite LDH activity as an index of growth. Test compounds present at 2uM
# Plasmodium falciparum [2] = experiment: GSK_TCMDC: Inhibition of Plasmodium falciparum Dd2 in whole red blood cells, using parasite LDH activity as an index of growth. Test compounds present at 2uM
# HepG2 = experiment: GSK_TCMDC: Percent inhibition of human HepG2 cell line. Test compounds present at 10uM.
SMILES,Inhibition (Plasmodium falciparum [1]),Inhibition (Plasmodium falciparum [2]),Inhibition (HepG2)
O=C(Nc1ccc2oc(-c3ccc(Cl)cc3Cl)nc2c1)c1ccc([N+](=O)[O-])o1,95%,78%,39%
Cc1cc(=O)c2cc(Oc3cccc(OC(F)(F)F)c3)ccc2[nH]1,90%,80%,9%
O=C(Nc1cccc(-c2ccc(-c3nc4ccccc4[nH]3)cc2)c1)c1cnn2cccnc12,87%,1%,9%
CCOc1ccccc1NC(=O)Nc1ccc2c(c1)CCN(C1CCC1)CC2.Cl,88%,2%,15%
Cl.N=C(N)NN=Cc1c2ccccc2c(Cl)c2cc(Cl)ccc12,97%,28%,26%
Br.CC1(C)NC(N)=NC(=N)N1OCc1cccs1,93%,0%,60%
CCN(CCNc1nc(NCCc2cnc[nH]2)nc(N(CCC#N)Cc2ccccc2)n1)c1cccc(C)c1,100%,92%,13%
Cc1cccc2nc(-c3ccc(-c4ccc(NC(=O)Nc5ccc(F)c(F)c5F)cc4)cc3)[nH]c12,100%,97%,51%
Cc1cc(Cl)ccc1NC(=O)Nc1ccc2nccc(N3CCN(C)CC3)c2c1,100%,74%,0%
O=C(Nc1ccc2ccccc2c1)c1ccc(CN2CCC(Cc3ccccc3)CC2)cc1,95%,10%,38%
Cc1cc(N[C@@H](CC(C)C)C(=O)NCCOc2ccccc2)nc(NCCOc2ccccc2)n1.O=C(O)C(F)(F)F,89%,6%,0%
Cc1cccc2nc(-c3ccc(-c4cccc(CNCCCNS(C)(=O)=O)c4)cc3)[nH]c12.O=C(O)C(F)(F)F,99%,5%,5%
O=c1c(NCCCN(Cc2ccc(F)cc2)c2ccccn2)c(NCc2ccncc2)c1=O,100%,95%,30%
Cc1ccccc1CCNC(=O)c1cnc(N2CCN(c3ccncc3)CC2)c(Cl)c1.O=C(O)C(F)(F)F,100%,95%,36%
Cn1nc(-c2ccccc2F)c2cc(C(=O)NC3CCN(Cc4ccccc4)CC3)sc21,97%,34%,5%
COc1cccc(CNC(=O)c2cnc(N3CCN(c4ccncc4)CC3)c(Cl)c2)c1.O=C(O)C(F)(F)F,89%,12%,25%
COc1cccc(CN2CCC(N3CCc4cc(NC(=O)c5cc(C)on5)ccc43)C2)c1OC (configuration not stated),93%,92%,9%
CCCNC(=O)c1cncc(-c2ccc(CNC3Cc4ccccc4C3)cc2)c1.O=C(O)C(F)(F)F,97%,21%,9%
CCCNCc1ccc(-c2ccc(CN(Cc3ccc4c(c3)OCO4)C(=O)Cc3cccnc3)cc2)nc1.O=C(O)C(F)(F)F,94%,53%,16%
COc1cc(NC(=O)/C=C/c2ccccc2OC(F)(F)F)cc(OCCN2CCN(CCN3CCOCC3)CC2)c1.O=C(O)C(=O)O,98%,25%,20%
CCOc1cc(CC)ccc1C1CCN(CCN2CCC(CNC(=O)c3ccc(-c4ccc(C#N)cc4)cc3)CC2)CC1,89%,100%,53%
O=C(O)C(F)(F)F.O=C1COC(c2ccccc2)(c2ccccc2)CN1CC1CCN(Cc2ccc(O)cc2Cl)C1 (configuration not stated),85%,81%,53%
Cc1n[nH]c(C)c1C1CCN(CC2CCC(NC(=O)/C=C/c3ccc(Cl)c(Cl)c3)CC2)CC1 (configuration not stated),100%,53%,15%
COc1cc(NC(=O)c2sc(-c3ccc(Cl)cc3)cc2NC(=O)c2cccc(N(C)C)c2)ccc1OCCN1CCCC1,99%,67%,49%
CCCCCCCc1c2c(C)c(C(=O)OCC)nc-2cc2n1CC(C)=C2C.Cl,89%,10%,11%

SMILES,Inhibition (Plasmodium falciparum [1]),Inhibition (Plasmodium falciparum [2]),Inhibition (HepG2)
CN(C)Cc1ccc2nc(-c3cccc(Cc4cc(Cl)ccc4OCc4ccc(Cl)cc4F)n3)[nH]c2c1.Cl,93%,26%,43%
CC(C)c1cc2c(ccc3nc(N)nc(N)c32)o1,99%,37%,66%
CN(C)Cc1ccc(O)c(-c2ccc(C(C)(C)C)cc2)n1.Cl,86%,25%,0%
Cc1nc(C)n(CC(=O)Nc2cccc(-c3cccc(-c4nc5cc(C(F)(F)F)ccc5[nH]4)c3)c2)n1,100%,96%,62%
Cc1ccc2c(=O)cc(CCc3cccc(F)c3F)n(CC(=O)N(Cc3ccc(-c4ccc(C(F)(F)F)cc4)cc3)C3CCN(C(C)C)CC3)c2n1.O=C(O)C(O)C(O)C(=O)O,100%,49%,58%
Cc1cc(C(=O)Nc2ccc(-c3ccccc3)cc2)no1,90%,94%,6%
O=C(NCCN1CCCC1)c1ccc(-c2ccc(-c3nc4ccccc4[nH]3)s2)cc1,92%,3%,22%
Cc1ccc(C2CCN(CCCCNC(=O)c3ccc(NC(=O)c4ccc(Cl)cc4)cc3)CC2)c(C)c1.Cl,96%,10%,23%
NCc1ccc(CNCc2ccc(-c3ccc(-c4nc5cc(C(F)(F)F)ccc5[nH]4)s3)cc2)cc1.O=C(O)C(F)(F)F,95%,92%,34%
CCNC[C@@H](O)[C@H](Cc1ccccc1)NC(=O)c1cc2c3c(c1)c(CC)cn3CCS(=O)(=O)N2C.O=CO,99%,65%,0%
Cl.O=C(/C=C/c1ccc(Cl)c(Cl)c1)N1CCC(CCN2CCC(c3c[nH]c4cnccc34)CC2)CC1,100%,100%,93%
Cc1nc(SCC(=O)N2CCCC2=O)c2c(C)c(C)sc2n1,96%,0%,45%
CCCc1cc2c3c(N)nc(N)nc3ccc2n1C(CC)CC,100%,73%,70%
O=S(=O)(Nc1cccc(CCN2CCC(N3CCCCC3)CC2)c1)c1ccc(Oc2ccccc2)cc1,100%,25%,28%
CC1CN(c2ccc(NC(=O)c3ccsc3)cc2C(=O)N2CCN(Cc3ccc(C(C)(C)C)cc3)CC2)CC(C)O1 (configuration not stated),90%,80%,12%
COc1ccc(C2N=C(N)N=C(N)N2OCc2ccccc2)cc1OC.Cl (configuration not stated),95%,2%,1%
O=C(NC1CC1)c1ccc(Nc2nccc(-c3c(-c4cccc(NC(=O)c5c(F)cccc5F)c4)nn4ccccc34)n2)cc1,94%,96%,84%
CN(CCc1ccccc1)c1ncc(-c2cccc(CNCCC3CCCN3C)c2)cn1 (configuration not stated),92%,98%,99%
Fc1ccc2[nH]c(-c3ccc(-c4ccc(CNCc5ccccc5)cc4)cc3)nc2c1.O=C(O)C(F)(F)F,100%,94%,35%
CC(=O)N[C@@H]1c2cc(C(C)=O)ccc2OC(C)(C)[C@@H]1O,97%,3%,15%
CCNc1cc(C(=O)N[C@@H](Cc2ccccc2)[C@H](O)CN[C@H](C)c2ccccc2)cc(N2CCCC2=O)c1,97%,99%,0%
C=CCc1cc(Br)ccc1OCCCOc1c(N)nc(N)nc1N.Cl,92%,0%,47%
Cc1ccc(-c2nc3cc(C(=O)NC4CCC(N5CCCc6ccc(C#N)cc6C5)CC4)ccc3[nH]2)cc1 (configuration not stated),100%,49%,23%
O=S(=O)(Nc1cccc(CCN2CCCCC2CCN2CCCC2)c1)c1cccc2ccccc12 (configuration not stated),97%,6%,23%
